Screening data as filed in PubChem BioAssay.
Shown are actives, neighbours in structure and some others; about 3.6% of the full set was active somewhere.
mHTT-CaM PPI inh: disrupts binding of mutant huntingtin to calmodulin | inhibition, % at 15 µM | AID 1671202 | AlphaScreen His-mHTT/GST-CaM binding, luminescence | P42858 | 3.6% of 190,000 active;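 further: 0% = both proteins with DMSO and 100% = one protein alone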
Pf apPOL inh: Pf-apPOL DNA polymerase inhibition; Recombinant Pf-apPOL, molecular beacon fluorescence, 1.5 h; inhibition, % at 10 µM; 0.25% of 210,000 active; AID 1794808
Starred values were filed as active, the others as inactive; . = not tested or not shown. No stated cut-off is given here; in the data, active means inhibition above about 50%; inactive means the rest.

SMILES | mHTT-CaM PPI inh | Pf apPOL inh
Cc1ccnc(Nc2nc(-c3cccs3)cs2)c1 | 24.8 | -5.0
O=C(Cc1ccc([N+](=O)[O-])cc1)Nc1ccc(Nc2ccccc2)cc1 | 31.4 | -5.7
CCN1c2ccccc2C(=O)NC12CCN(C(=O)NCc1ccc(F)cc1)CC2 | 1.4 | -10.1
COc1ccc(NC(=O)N2CC3CCCN3c3ccccc32)c(OC)c1 (stereo not drawn) | 89.8* | 0.5
CC(Cl)C(=O)Nc1c(-c2ccc(C(F)(F)F)cc2)nc2ccccn12 (stereo not drawn) | 54.9* | -5.4
CC(C)C1C(=O)N(Cc2cn(Cc3ccco3)nn2)CCS(=O)(=O)N1Cc1ccc(-c2ccc(Cl)cc2)cc1 (stereo not drawn) | 49.7 | -13.9
N#C/C(=C\c1ccc(-c2cc(Cl)cc(Cl)c2)o1)c1nn(CCO)c(N)c1C#N | 57.7* | -4.7
Cc1ccccc1OCc1nc(C#N)c(NCCCn2ccnc2)o1 | 8.0 | -10.9
Cc1ccc(-n2cnc3cc(C(=O)NC4CCCC4)ccc32)c(C)c1 | 11.0 | 34.0
NC(=O)Cn1cnc(-c2ccc(Cl)cc2)c1 | 1.3 | -4.2
Cc1nn(-c2ccccc2)c2sc(C(=O)NC(C)C)cc12 | 0.7 | -0.2
O=C(CSc1cccs1)NC1=NN(c2ccccc2)C(=O)C1 | 81.9* | -2.2
COc1cccc(C(=O)N2CCN=C2SC)c1OC | 5.0 | -2.7
CCN1CCN(C(=O)c2cnn(-c3ccc(C)cc3)c2C(F)(F)F)CC1 | 0.3 | -6.3
CCN1CCCC1CNC(=O)c1ncn(-c2ccc(C)cc2)n1 (stereo not drawn) | -2.5 | -5.8
O=C(c1ccccn1)N1CCCC1c1nc(-c2cccc(C(F)(F)F)c2)no1 (stereo not drawn) | 24.4 | 0.0
CCC(=O)Nc1nc2ccccc2n1Cc1ccc(Cl)cc1 | 71.9* | -6.9
Cc1ccn2c(-c3csc(Nc4ncccn4)n3)c(C)nc2c1 | 0.0 | -3.0
Cc1c(Br)c([N+](=O)[O-])nn1CCCC(=O)Nc1sc2c(c1C#N)CCCC2 | 1.0 | 0.7
CCSC1=NC(=O)/C(=C2\C=Cc3ccccc3N2CC)S1 | 49.0 | -17.3
COc1ccc2cc(C=O)c(=O)[nH]c2c1 | 6.5 | -5.0
CCN1CCN(c2ncc3c(n2)CCN(Cc2ccc(Br)cc2)C3)CC1 | 76.3* | 1.5
CCNS(=O)(=O)c1cccnc1Nc1ccc(Cl)cc1 | -27.6 | -1.0
COc1ccc(CN(CCC2(C(C)C)CCOC(C)(C)C2)C(C)=O)cc1OC (stereo not drawn) | 15.0 | 0.1
Cc1ccc(CNC(=O)c2cccnc2N2CCNC(c3ccccc3)C2)o1 (stereo not drawn) | 13.6 | -5.6
SMILES | mHTT-CaM PPI inh | Pf apPOL inh
CC(=O)Nc1ccccc1/C=C/c1ccc2c(C)ccc(O)c2n1 | 11.9 | -5.3
O=C(Nc1c2c(nn1-c1ccc(Cl)cc1)CSC2)C1CCCC1 | 2.0 | 3.2
Cc1cc2n(n1)CCCN2C(=O)CCC(=O)N1CCN(c2cc(Cl)ccc2C)CC1 | 87.2* | -0.3
COc1cc(O)c2c(c1)oc(=O)c1c3cc(O)c(O)cc3oc21 | . | 51.3*
CCOCc1ccc(O)c2ncccc12 | 100.3* | -4.3
COc1ccc(Cl)cc1C(=O)NCCn1nc(-c2ccc(F)cc2)ccc1=O | 26.8 | -13.9
CCOc1cc(/C=C2/C(=O)N(c3ccccc3)N=C2C)ccc1O | 43.0 | 8.1
CC(=O)N1CCC2(CC1)N=C(c1ccc(C)cc1C)CC(c1cc(Cl)ccc1O)N2 (stereo not drawn) | 87.8* | -5.1
COc1ccc(C2=NN(C(C)=O)C(c3ccc(Cl)cc3)C2)cc1 (stereo not drawn) | . | -3.7
Cc1c(-c2ccc(/C=C3\SC(=N)NC3=O)o2)ccc([N+](=O)[O-])c1C | 41.0 | 1.9
COc1ccc(N2C(N)=C(C#N)C(c3ccc(Br)cc3)C3=C2CCCC3=O)cc1 (stereo not drawn) | 25.0 | -5.0
COc1ccc(-c2c3c(=O)n(C)c(=O)n(C)c3cn2Cc2ccc(Cl)cc2)cc1 | 76.0* | 10.2
O=C(NCc1cccnc1)[C@@H]1CC=C[C@@H]2CCN(Cc3ccc(Cl)c(Cl)c3)C(=O)[C@@H]21 | 59.2* | -6.5
CN(C)c1ccc2[nH]c3c(C(=O)O)cc(=O)c(=O)c=3oc2c1 | 66.5* | .
CCc1ccc(-n2[nH]c(=O)c(C=c3c(C)c(C#N)c4nc5ccccc5n4c3=O)c2O)cc1 | 57.0* | 5.6
Cc1ccc(C2C(C#N)=C(N)Oc3n[nH]c(-c4ccccc4)c32)s1 (stereo not drawn) | 13.0 | -3.2
CCc1ccc(CNC(=O)C2CCN(c3cncnc3N3CCCC3)CC2)cc1 | 6.9 | 1.4
